Screens: PubChem, National Center for Advancing Translational Sciences (NCATS)
FBPA coupling cs: qHTS Assay for Inhibitors of Fructose-1,6-bisphosphate Aldolase from Giardia Lamblia: Coupling assay counterscreen | coupling enzyme system counterscreen, AmpLite Red fluorescence | activity change, negative = inhibition, % at 58.2 µM, hits read low | hit rate 0.67% among 290,000 | AID 2472, 2010; in the data active = activity change below about -30%
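Counterscreen of the coupled detection system alone, without aldolase: glyceraldehyde-3-phosphate coupling enzymes plus AmpLite Red readout. Compounds at 57.5 uM final, 10 min RT preincubation, 20 min RT reaction, fluorescence 525/598 nm.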
Tau fibril ThT: qHTS for Inhibitors of Tau Fibril Formation, Thioflavin T Binding. Microtubule-associated protein tau (Homo sapiens), P10636. hit rate 2.1% among 270,000. AID 1460, 2008. Potency, µM (highest dose often 57.4 µM), without a hit: at the top dose activity, negative = inhibition, hits mostly inhibitors. recombinant tau K18 P301L, heparin-induced fibrillization, ThT fluorescence; also: potency is read from the fitted curve at half-maximal effect; nearly all actives have a fitted effect of over 55% in size
Target sequence (P10636 561-689 P618L limits assumed): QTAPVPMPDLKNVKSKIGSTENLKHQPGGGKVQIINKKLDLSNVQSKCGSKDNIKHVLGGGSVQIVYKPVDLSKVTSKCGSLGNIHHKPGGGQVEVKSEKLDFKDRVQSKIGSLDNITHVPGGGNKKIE
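Heparin-induced fibrillization of the P301L-mutant K18 repeat-domain fragment of human tau was followed by ThT binding in quantitative high-throughput format.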
Tau fibril FP: qHTS for Inhibitors of Tau Fibril Formation, Fluorescence Polarization | K18 P301L tau heparin fibrillization, Alexa594 FP, 6 h | Potency, µM (highest dose often 57.7 µM), for the others: top-dose activity, negative = inhibition, most hits filed as inhibitors | hit rate 0.39% among 280,000; also: potency is read from the fitted curve at half-maximal effect; nearly all actives have a fitted effect of over 55% in size
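K18 P301L tau (15 uM unlabeled/0.24 uM Alexa 594-labeled, final) + compound + heparin 20 uM final; 100 mM NaOAc pH 7; 6 hr 37 C; ThT 30 uM final added, 1 hr RT; FP ex 555/em 632 nm.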
Sfp inh: qHTS Assay for Inhibitors of Bacillus subtilis Sfp phosphopantetheinyl transferase (PPTase) | 4'-phosphopantetheinyl transferase ffp (Bacillus subtilis), Q9F4F7 | Biochemical Sfp PPTase activity, qHTS | Potency, µM, without a hit: largest response in the series, negative = inhibition, usual class: inhibitors | hit rate 3.5% among 310,000;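 also: the enzyme is Sfp with the accession as filed and its product quenches rhodamine fluorescence; potency is read from the fitted curve at half-maximal effect; 0% = enzyme reaction without inhibitor and -100% = no enzyme wells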
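Reaction rates are the 30-min fluorescence difference (ex 525, em 598 nm) in wells containing 15 nM Sfp, 5 uM rhodamine-CoA and 12.5 uM BHQ-2-YbbR at pH 7.6 with 10 mM MgCl2.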
Tau fluor cs: Counterscreen qHTS for Inhibitors of Tau Fibril Formation, Fluorescence Polarization. tau K18 P301L Alexa594 fluorescence, heparin fibrillization. Potency, µM (titrated, usually from 57.7 µM), for the others: at the top dose activity change, negative = decrease. hit rate 0.93% among 280,000. AID 1463, 2008; also: potency is read from the fitted curve at half-maximal effect; nearly all actives have a fitted effect of over 55% in size
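Human tau K18 P301L (15 uM unlabeled, 0.24 uM Alexa 594-labeled) in 100 mM sodium acetate pH 7 with 20 uM heparin, 6 hr at 37 C. ThT 30 uM added, 1 hr ambient; Alexa 594 FP and total fluorescence read at 555/632 nm.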
Active calls of the source: *; ! = not active in a repeat; [ ] = dose if it differs, or a comment. This is a sample that favours compounds with a hit; in the whole collection about 5.2% have one here. Unless noted, calls follow the shape of the dose curve; as a rule, active = well fitted curve in the direction sought with a large enough effect; inconclusive = small, poorly fitted or top-dose-only effect, or another doubt; inactive = no such curve, though single readings can be large; an effect the other way counts as inactive or inconclusive. Unless noted, % is scaled to controls: 0 for no effect and ±100 for the full control effect.

`COCC(=O)N1CCC2(CCCN(c3ccccn3)C2)CC1` gave FBPA coupling cs 1.0 and Sfp inh -7.6%.
`COc1ccc(S(=O)(=O)N(C(=O)C(C)C)c2ccc3oc(=O)sc3c2)cc1` gave FBPA coupling cs 6.6, Tau fibril ThT inconclusive, Tau fibril FP -17.9%, Sfp inh inconclusive and Tau fluor cs -23.2%.
For COC(=O)c1cc(N=Nc2c(C)[nH]c3ccccc23)cc(C(=O)OC)c1 the results were FBPA coupling cs 2.5, Tau fibril ThT inconclusive, Tau fibril FP 2.3%, Sfp inh 0.1% and Tau fluor cs inconclusive.
Screening COc1ccc(N2CCN(CCNC(=O)Nc3ccc(Cl)cc3)CC2)cc1 returned FBPA coupling cs -2.0, Tau fibril ThT -14.9%, Tau fibril FP 16.2%, Sfp inh -1.7% and Tau fluor cs -21.0%.
For Cc1cccc(C)c1NC(=O)c1cnccn1 the results were FBPA coupling cs -0.1 and Sfp inh 13.4%.
`COc1ccc(/C=N/NC(=O)C[n+]2ccccc2)c(OC)c1` gave FBPA coupling cs -1.0, Tau fibril ThT -1.6%, Tau fibril FP 4.5%, Sfp inh 23.8% and Tau fluor cs 2.2%.
`CCNC(=O)COC(=O)c1cc(-c2ccco2)nc2ccccc12` gave FBPA coupling cs 0.1, Tau fibril ThT inconclusive, Tau fibril FP inconclusive, Sfp inh 15.8µM* and Tau fluor cs inconclusive.
`Cc1ccc(CNC(=O)C2CCCN(c3nnc(-n4c(C)ccc4C)s3)C2)cc1` (stereo not drawn) gave Tau fibril ThT inconclusive, Tau fibril FP -13.5% and Tau fluor cs -7.6%.
Screening COc1ccc(CCN(Cc2ccccn2)C(=S)Nc2cccc(SC)c2)cc1OC returned FBPA coupling cs -4.7, Tau fibril ThT -14.0%, Tau fibril FP 5.5%, Sfp inh 44.7µM* and Tau fluor cs inconclusive.
Screening C=C1C[C@@]23C[C@]1(O)CC[C@@H]2[C@]12C=C[C@@H](O)[C@](C)(C(=O)O1)[C@H]2[C@H]3C(=O)O returned FBPA coupling cs 0.4 and Sfp inh -2.3%.
Screening CC(=O)N1CCn2c3c(c4cc(C)ccc42)CCCC31 (stereo not drawn) returned FBPA coupling cs 2.1, Tau fibril ThT -18.5%, Tau fibril FP 9.7%, Sfp inh -5.9% and Tau fluor cs -19.1%.
CC(=O)c1ccc(OCC(O)CN2CCN(Cc3ccc4c(c3)OCO4)CC2)cc1 (stereo not drawn) was read as FBPA coupling cs -1.5, Tau fibril ThT -17.0%, Tau fibril FP -3.5%, Sfp inh 89.1µM*! and Tau fluor cs -2.9%.
`COC(=O)c1cc(C)[nH]c2c(C)cc3nc4ccccc4c3c12` gave FBPA coupling cs -14.6, Tau fibril ThT inconclusive, Tau fibril FP inconclusive, Sfp inh 6.7% and Tau fluor cs 25.1µM*[quencher].
O=C(O)/C=C\C(=O)Nc1ccccc1C(=O)N1CCN(c2ccc(Cl)cc2)CC1 was read as FBPA coupling cs 9.1, Tau fibril ThT -16.2%, Tau fibril FP -2.6%, Sfp inh -23.4% and Tau fluor cs -9.7%.
`CCCOc1ccc(C(=O)Nc2ccc(N3CCN(C(C)=O)CC3)cc2)cc1` gave FBPA coupling cs -2.6, Tau fibril ThT 2.24µM*, Tau fibril FP -3.0%, Sfp inh 2.5% and Tau fluor cs -18.6%.
`CC1CCC2C(=O)N3C(CCC(C)C3c3ccc(-c4ccco4)cc3)C(=O)N2C1c1ccc(-c2ccco2)cc1` (stereo not drawn) gave FBPA coupling cs -0.1, Tau fibril ThT -12.4%[11.5 µM], Tau fibril FP -2.7%[11.6 µM], Sfp inh inconclusive and Tau fluor cs 0.4%[11.6 µM].
Screening Cc1ccc(-c2nnc(Nc3ccc(O)cc3)c3ccccc23)cc1S(=O)(=O)N1CCCCC1 returned Tau fibril ThT -1.7%, Tau fibril FP 16.6% and Tau fluor cs 4.47µM*[quencher].
COc1cc(CNc2ccc3[nH]c(=O)[nH]c3c2)cc(Cl)c1OCC(=O)NC(C)(C)C was read as FBPA coupling cs -43.9*, Tau fibril ThT 11.2µM*, Tau fibril FP inconclusive, Sfp inh 11.2µM* and Tau fluor cs inconclusive.
For O=c1c(-c2ccc(F)cc2)nc2cnc(N3CCOCC3)nc2n1Cc1ccc(F)cc1 the results were FBPA coupling cs 1.7 and Sfp inh -7.3%.
